# Experimental data published in the supplement of paper PMC6555819.
# Assays:
# Assay in all cases: PBM binding z-score (relative to random genomic background probes); higher = stronger binding; sequences stand for … in GC…GCGATTGACAGCGTAGAATGAAGG
# [1] = system: FXR:RXRa (NR concentration 270 nM, RXRa partner concentration 90 nM)
# Summary of the method: (§1)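 For binding z-scores, the reference was random background probes on custom Agilent 4×180K protein-binding microarrays. These arrays were incubated 1 h with ligand-free nuclear receptor dimers in PBS pH 7.4, 2% milk, 0.02% Triton X-100, 1 mM DTT, 0.2 mg/mL BSA and 0.4 mg/ml salmon testes DNA. Fluorescence was scanned after antibody detection of each partner (one per run) and regression-normalized.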
# [2] = system: LXRa:RXRa (NR concentration 270 nM, RXRa partner concentration 90 nM)
# Summary of the method: as §1
# [3] = system: LXRa homodimer (NR concentration 270 nM)
# Summary of the method: as §1
# [4] = system: LXRb:RXRa (NR concentration 270 nM, RXRa partner concentration 90 nM)
# Summary of the method: as §1
# [5] = system: LXRb homodimer (NR concentration 270 nM)
# Summary of the method: as §1
# [6] = system: PPARa:RXRa (NR concentration 270 nM, RXRa partner concentration 90 nM)
# Summary of the method: as §1
# [7] = system: PPARg:RXRa (NR concentration 180 nM, RXRa partner concentration 90 nM)
# Summary of the method: as §1
# [8] = system: PPARg:RXRa 270nM:90nM, anti-RXR (NR concentration 270 nM, RXRa partner concentration 90 nM)
# Summary of the method: as §1
# [9] = system: PPARg:RXRa 30nM:10nM, anti-RXR (NR concentration 30 nM, RXRa partner concentration 10 nM)
# Summary of the method: as §1
# [10] = system: PPARg:RXRa 90nM:30nM, anti-RXR (NR concentration 90 nM, RXRa partner concentration 30 nM)
# Summary of the method: as §1
# [11] = system: PPARg:RXRa DBDmut IVT, anti-RXR (DBD mutation: RXRa K156A/R161A, NR concentration 270 nM, RXRa partner concentration 90 nM)
# Summary of the method: as §1
# [12] = system: PPARg:RXRa IVT, anti-PPARg (NR concentration 270 nM, RXRa partner concentration 90 nM)
# Summary of the method: as §1
# [13] = system: PPARg DBDmut:RXRa IVT, anti-PPARg (DBD mutation: PPARg1 K132A/R137A, NR concentration 270 nM, RXRa partner concentration 90 nM)
# Summary of the method: as §1
# [14] = system: PPARg DBDmut IVT, anti-PPARg (DBD mutation: PPARg1 K132A/R137A, NR concentration 270 nM)
# Summary of the method: as §1
# [15] = system: PPARg homodimer (NR concentration 180 nM)
# Summary of the method: as §1
# [16] = system: PXR:RXRa (NR concentration 270 nM, RXRa partner concentration 90 nM)
# Summary of the method: as §1
# [17] = system: PXR homodimer (NR concentration 270 nM)
# Summary of the method: as §1
# [18] = system: RARa:RXR (NR concentration 270 nM, RXRa partner concentration 90 nM)
# Summary of the method: as §1
# [19] = system: RARa homodimer (NR concentration 270 nM)
# Summary of the method: as §1
# [20] = system: RARb:RXRa (NR concentration 270 nM, RXRa partner concentration 90 nM)
# Summary of the method: as §1
Sequence,PBM binding z-score [1],PBM binding z-score [2],PBM binding z-score [3],PBM binding z-score [4],PBM binding z-score [5],PBM binding z-score [6],PBM binding z-score [7],PBM binding z-score [8],PBM binding z-score [9],PBM binding z-score [10],PBM binding z-score [11],PBM binding z-score [12],PBM binding z-score [13],PBM binding z-score [14],PBM binding z-score [15],PBM binding z-score [16],PBM binding z-score [17],PBM binding z-score [18],PBM binding z-score [19],PBM binding z-score [20]
TCACATAGGTAATACAGGTGAAAGTCGGCATCTA,0.672,0.976,0.424,0.83,0.142,1.66,1.04,2.47,3.63,3.03,2.54,1.8,1.44,0.888,0.824,0.746,0.212,1.26,0.821,0.68
CTCGAAAGGTCGGTTGAGGGGAGTATACGGATAA,2.57,1.35,-0.151,1.35,0.377,2.39,0.359,0.861,-0.0851,0.567,-0.0517,0.459,0.19,0.356,0.859,1.51,-0.0252,1.79,-0.0195,3.02
AGAACGAGGTTACCAAAGATCAGGGAAACGCTTG,1.56,5.74,-0.119,2.92,-0.342,3.07,2.21,1.99,0.478,1.55,2.75,2.7,0.297,0.837,0.438,1.41,-0.605,1.66,-0.278,2.02
CAAACTAGGTCACCGGAATGTCAAAGTCCGCATG,4.57,3.52,0.679,2.64,0.303,5.44,8.97,7.22,5.76,7.24,8.65,9.1,5.11,2.79,2.69,2.31,-0.000286,3.53,0.651,4.37
GATAGAGGGTCAAGGCCAGAGTACGCGTATTGAT,5.49,3.11,-0.2,2.76,-0.344,4.99,4.72,4.24,1.61,4.04,2.88,3.71,0.404,0.208,1.98,2.84,0.414,3.34,0.0585,4.12
TGAATGAGGTTATAATATCAGGGAACGTTGCAAA,1.4,1.31,0.0955,1.38,0.0343,2.68,1.29,1.62,0.724,1.25,0.771,1.75,1.25,0.939,0.756,1.08,0.111,1.59,0.0682,1.08
CCTACTGGGCCATTCAGAGGTCATTGAACATATG,2.73,4.42,6.32,4.04,0.612,4.06,2.51,3.47,1.18,2.51,4.56,4.39,0.0817,-0.464,3.64,5.2,3.45,5.13,1.15,3.23
CCGACTGGGGCAAAAGGTTACCATAAGCCAGCCC,0.815,3.36,-0.19,1.86,-1.26,3.28,4.13,5.64,3.64,5.79,3.77,4.07,-0.978,-1.25,1.06,1.68,-0.41,2.83,0.0331,2.8
